About 950 (1.4%) of roughly 69,000 compounds showed an effect of 50% or more. The list comes from a sample in which strong results are over-represented; it also holds similar structures and randomly drawn compounds.
What follows are compounds tested on Mycobacterium tuberculosis (assay: Cornell M. t heat shock assay; note: in the data most compounds retested in dose-response had high values).
Assay type: functional, organism-based
Set-up: dose or concentration left out as unconfirmed

SMILES | Percent Effect [%]
CNC(=O)c1ccc(Cn2ccnc2S(C)(=O)=O)cc1 | 3.305
Cc1nc(CNCC2CCCN2c2cccnn2)oc1C (stereo unspecified) | -4.447
Cc1nc(CN2CCCCC2Cn2cncn2)nc2ccccc12 (stereo unspecified) | -16.52
CCc1noc(CNc2nc(-c3cccnc3)nc3c2CCNCC3)n1 | -6.144
CO[C@H]1CN(C(=O)c2ccccn2)[C@@H]2CCCO[C@H]12.O=C(O)C(F)(F)F | 0.07759
Cc1csc(CN2C[C@@H]3COC[C@]3(COCC(=O)N(C)C)C2)n1.O=C(O)C(F)(F)F | -22.07
c1coc(-c2nc(CNCCn3cccn3)cs2)c1 | -1.03
CCC(=O)N1CCc2[nH]cnc2C12CCN(C(=O)CCS(C)(=O)=O)CC2 | 77.54
CCN1CCn2c(C)cnc2C12CCN(C(=O)c1ccco1)CC2.O=C(O)C(F)(F)F.O=C(O)C(F)(F)F | -2.925
CC(C)C(NC(=O)Nc1ccc(F)cc1)C(=O)N(C)C (stereo unspecified) | 54.32
COCC(=O)N1CCCC(C)(c2nncn2C)C1 (stereo unspecified) | 11.29
Cc1cc(=O)[nH]c(-n2nc(C)c(CCC(=O)NCC(C)C)c2C)n1 | 98.01
CCC(CNC(=O)c1ccccc1Br)N1CCc2ccccc2C1 (stereo unspecified) | -2.045
c1ccc2c(c1)CCN(c1nc(-c3ccncc3)nc3c1CCNC3)C2 | 105.2
O=C(NCC1CCOCC1)[C@H]1C[C@@H]2CCN(Cc3ccccc3)C[C@H]2O1.O=C(O)C(F)(F)F | -21.55
COCCN(CCOC)Cc1nc2c(cnn2C)c(=O)[nH]1 | -10.64
OC1CCN(C2CCN(c3ccc(Cn4ccnc4)cn3)CC2)CC1 | 13.23
COc1ccc(CNC(=O)C2=NN(c3ccc(C)cc3)C(=O)CN2)cc1 | 24.03
COCCO[C@@H]1CCN(C(=O)c2ccc(C)o2)[C@@H]1Cc1cnn(C)c1 | 11.53

SMILES | Percent Effect [%]
CCN1CCc2c(sc3c2C(=O)NC(/C=C/c2ccco2)N3)C1 (stereo unspecified) | -25.76
CC(C)C(=O)Nc1cc(C(C)(C)C)nn1-c1ccccn1 | 4.241
Cc1ccc(OCC(=O)N2CCCC(n3nc(C)nc3C)C2)cc1 (stereo unspecified) | -13.19
CCN1CC(C)(C)CN(C(=O)CCc2ccccc2)CC1=O | 22.76
CN(C)C(=O)COC[C@@H]1CC[C@H]2[C@H](CCN2c2ccccn2)O1.O=C(O)C(F)(F)F | -1.761
Cc1noc(C)c1CN1CCc2ncnc(-c3ccncc3)c2CC1.O=C(O)C(F)(F)F.O=C(O)C(F)(F)F | 7.897
CCOC1COC2(CCN(Cc3ccc(F)cc3)CC2)C1.O=C(O)C(F)(F)F (stereo unspecified) | -14.13
CC(C)Nc1ncnc2c1CCN(C(=O)[C@H]1CCCO1)CC2 | -13.05
O=C(O)C(F)(F)F.O=C(O)C(F)(F)F.O=C(O)C(F)(F)F.c1cc(CN2C[C@@H]3OCCN(CC4CCCO4)[C@@H]3C2)ccn1 (stereo partly specified) | -18.75
CNC(=O)N1C[C@H]2C[C@H](C(=O)Nc3cccnc3)[C@@H](C1)O2.O=C(O)C(F)(F)F | -3.973
CC(C)C(=O)N(C)Cc1nc(N2CCCC2)ncc1-c1ccncc1.Cl | 19.59
Cn1cc(-c2ncnc3c2CCN(CC2CCOC2)CC3)cn1.O=C(O)C(F)(F)F (stereo unspecified) | 17.32
COc1cccc(Nc2nc(C3CCNCC3)c3sc(C)c(C)n23)c1.Cl | 44.92
Cc1cc(C)c2[nH]c(C)c(CC(=O)N(C)CCN(C)C)c2c1.O=C(O)CC(O)(CC(=O)O)C(=O)O | -5.156
CN(C)C(=O)c1cn[nH]c1C1CCCN1Cc1nccn1C.O=CO (stereo unspecified) | -23.16
COCC1CN(S(=O)(=O)N(C)C)Cc2ncn(CC3CC3)c21.O=C(O)C(F)(F)F (stereo unspecified) | -32.61
CC(C)c1nc(CC(=O)Nc2nc(CN3CCCCCC3)cs2)cs1 | 104.4
CCn1c(NCc2ccccn2)nc2c(C)nn(C)c2c1=O | -10.12
CC(C)N1CCN(C(=O)c2csc3nc(-c4ccc(Cl)cc4)cn23)CC1 | 2.331

SMILES | Percent Effect [%]
O=C(O)C(F)(F)F.O=C(c1cccnc1)N1CCc2ncnc(C3CCOC3)c2CC1 (stereo unspecified) | 8.544
Cc1nc(CN2CCc3cc(C(=O)O)c(N(C)C)nc3CC2)cs1.O=C(O)C(F)(F)F.O=C(O)C(F)(F)F | 3.488
CCc1nnc(CN(C)Cc2cccc(C(=O)Nc3ccnn3C)c2)o1 | 2.892
COc1ccccc1CNC(=O)C1=NN(c2ccc(C)cc2)C(=O)CN1 | 73.51
COc1ccccc1C(C)N(C)Cc1nc2c(cnn2C)c(=O)[nH]1 (stereo unspecified) | 82.45
CCc1cc(=O)[nH]c(-n2nc(C3CC3)cc2NC(=O)C2CC2)n1 | 103.7
CC(C)(C)c1n[nH]cc1CNCC1CCN(CC(F)(F)F)C1.Cl (stereo unspecified) | -7.348
CCN1CCOCC12CCN(C(=O)Cc1ccccc1)CC2.O=C(O)C(F)(F)F | -16.25
O=C(O)C(F)(F)F.c1coc(CN2CCC3(CC2)COC(COCC2CC2)C3)c1 (stereo unspecified) | -19.69
CSCC(=O)Nc1ncn(Cc2cccc(Br)c2)n1 | -31.04
Cn1cc(C2CC(=O)NC23CCN(C(=O)Cc2ccccn2)CC3)cn1.O=C(O)C(F)(F)F (stereo unspecified) | -20.75
COCCNC(=O)c1sc2ccccc2c1C1CCC(CN)CC1.Cl (stereo unspecified) | 16.29
COc1ccc(NC(=O)C2OC(c3cccs3)=NN2C(C)=O)cc1 (stereo unspecified) | 19.1
Cc1nc(C)n(CC2CCCN2Cc2nc3ccccc3n2C)n1 (stereo unspecified) | -5.876
CC(C)CC(=O)Nc1ccc2c(c1)ncn2CC(=O)NCCN(C)C | 65.51
CN1C[C@@H]2CN(C(=O)C3CC=CC3)C[C@@H]2C1=O | -1.029
CC(C(N)=O)N(C)CCCc1cc(-c2ccc(F)cc2)n(C)n1 (stereo unspecified) | 22.06
Cn1nnc2c1CCN(Cc1nccs1)C2COCc1ccccc1.O=C(O)C(F)(F)F (stereo unspecified) | 7.839

From ChEMBL document CHEMBL3988442, “University of Dundee, Small-Polar-MMV Screening Library” (2021)
